Screening results from PubChem.
In the library only some 21% were active in any assay of this set; here they are far more common.
NS1 function inh: influenza NS1 inhibition. Potency, µM (top dose mostly 46.1 µM), without a hit: top-dose activity, positive = more growth. 0.4% of 270,000 active. AID 2326; further: potency means the concentration at half of the fitted maximal effect; actives are rising curves; nearly all actives have a fitted effect of over 50% in size
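Recovery from NS1-induced slow growth read by OD600 in budding yeast switched to galactose assay medium (pH 6.0, -URA) at 1:100 dilution. Compound 23 nl per well; the matching strain lacking NS1 serves as control.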
Pf growth 96h: P. falciparum growth inhibition at 96 hours. P. falciparum luciferase reporter growth, 96 h. Potency, µM (highest dose often 28.7 µM), inactives show at the top dose activity change, negative = inhibition, usual class: inhibitors. 6.9% of 320,000 active. AID 504834; active means well fitted inhibition curve with a large enough effect; inconclusive means small, poorly fitted or top-dose-only effect, or another doubt; inactive means no such curve, though single readings can be large or run the other way; further: potency means the concentration at half of the fitted maximal effect; on the % scale 0 is the no-effect control and ±100 the full control effect
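Readout is luminescence from an integrated firefly luciferase in P. falciparum. Red cells, 2% hematocrit and 0.05% parasitemia final, were cultured with compound through two parasite generations (96 hours) at 37 C, 5% CO2.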
CHX counter: affects cycloheximide protein synthesis inhibition readout, counter-screen. 12% of 300,000 active. cell reporter, cycloheximide protein synthesis inhibition counterscreen. max response, %; in the data active means max response mostly above about 13%, no sharp cut-off; inactive means mostly below about 14%; further: read at 38.3 µM for the half of the compounds with a filed dose; 0% is about no effect
Pf growth 48h: inhibits P. falciparum growth in the first generation, 48 h | P. falciparum luciferase growth in erythrocytes, 48 h | Potency, µM (top dose mostly 28.7 µM), inactives show at the highest dose activity change, negative = inhibition, actives largely listed as inhibitors | 5.9% of 310,000 active | AID 504832; active means well fitted inhibition curve with a large enough effect; inconclusive means small, poorly fitted or top-dose-only effect, or another doubt; inactive means no such curve, though single readings can be large or run the other way; further: potency means the concentration at half of the fitted maximal effect; on the % scale 0 is the no-effect control and ±100 the full control effect
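Parasite viability was followed by luminescence of a genomically integrated firefly luciferase. Cultures held 0.1% parasitemia at 2% hematocrit (final), incubated under 5% CO2 at 37 C.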
Shiga inhibitor: Shiga toxin inhibition; Vero cells, Shiga toxin protein synthesis inhibition reporter; inhibition, % at 38.7 µM; 9.2% of 290,000 active; AID 2315; in the data active means inhibition mostly above about 28%, no sharp cut-off; inactive means mostly below about 43%; further: 0% is about no effect
SARS PLP yeast: blocks SARS-CoV papain-like protease in a yeast assay; S. cerevisiae expressing SARS-CoV PLpro, growth rescue; Potency, µM (top dose mostly 32.9 µM), for inactives: at the top dose activity, positive = growth rescue, usual class: activators; 0.19% of 330,000 active; further: potency means the concentration at half of the fitted maximal effect; 0% is about no effect; nearly all actives have a fitted effect of over 55% in size
* hit, by the source's call; ? = inconclusive; / = no result given. Unless noted, the call rests on the fitted dose curve.

SMILES	NS1 function inh	Pf growth 96h	CHX counter	Pf growth 48h	Shiga inhibitor	SARS PLP yeast
COC(=O)[C@@]1(Cc2ccc(OC)cc2)[C@H]2c3cc(C(=O)N4CCCC4)n(CCn4cc([N+](=O)[O-])nc4C)c3C[C@H]2CN1C(=O)c1ccccc1	10.1%	0.586µM*	-1.7	?	-4.3	9.6%
CCOCCn1c(=O)c2c(nc3n2CCN3c2ccc(CC)cc2)n(C)c1=O	18.2%	/	/	/	/	/
Cc1ccccc1NC(=O)CCS(=O)(=O)c1ccc(Br)s1	-3.8%	264.5%	7.2	11.6%	23.7	-4.7%
CCOP(=O)(OCC)C(Nc1ccc(OC)cc1)c1ccco1 (configuration not stated)	/	203.5%	-2.7	14.4%	-6.5	1.2%
COc1cc(C(=O)Nc2cccc3c2CCCC3)cc(OC)c1OC	-13.8%	0.0%	-2.5	-16.0%	-1.1	0.1%
N=c1nc(N)nc(N)n1-c1ccc(S(N)(=O)=O)cc1	1.8%	/	/	/	/	/
COc1cc(NC(=O)CCS(=O)(=O)c2ccc3c(c2)n(C)c(=O)c(=O)n3C)cc(OC)c1	19.7%	?	-2.7	46.8%	-5.6	5.8%
CCCCC(=O)NC(c1ccc(C(C)C)cc1)c1ccc2cccnc2c1O (configuration not stated)	-106.8%	17.0%	-3.0	1.65µM*	-2.8	7.08µM*
COc1ccccc1NS(=O)(=O)c1cc(N/C(=N\S(=O)(=O)c2ccccc2)c2ccc(F)cc2)ccc1Cl	-11.0%	13.1µM*	3.9	9.28µM*	-4.5	-1.0%
S=C(NNC(=S)Nc1ccccc1)Nc1ccccc1	-39.9%	73.0%	41.5*	45.2%	56.1*	0.2%
CC(=O)Nc1ccc([C@H]2[C@H](C)CC[C@H]3C(=O)N4[C@@H](CC[C@@H](C)[C@@H]4c4ccc(NC(C)=O)cc4)C(=O)N32)cc1	-25.1%	-73.9%	-1.5	-25.8%	-2.1	5.2%
Cc1ccc2oc(-c3ccc(NC(=O)c4cccnc4)cc3)nc2c1	-2.5%	55.6%	70.0*	-85.3%	62.0*	-21.3%
COc1ccc(-n2c(-c3ccc(Cl)cc3)c[nH]c2=S)cc1	?	?	4.1	?	13.8	2.4%
COCCCNCCCOc1ccc(C(C)(C)c2ccccc2)cc1	-9.9%	29.0%	-3.9	?	-9.6	14.3%
COc1cc([N+](=O)[O-])ccc1Nc1nc(C)cc(C)n1	3.9%	9.28µM*	1.2	15.1%	-16.4	-1.6%
CC1(C)CC(CCNC(=O)CCl)(c2ccccc2)CCO1 (configuration not stated)	2.2%	?	-2.5	?	-11.2	-0.3%
COc1ccc([N+](=O)[O-])cc1Nc1c2ccccc2nc2ccccc12	6.9%	16.5µM*	-2.9	11.7µM*	-0.8	2.2%
CCOc1cc(/C=N\Nc2nc(Nc3ccccc3)nc(N3CCOCC3)n2)ccc1OC(=O)c1ccco1	13.3%	7.0%	19.5*	?	8.9	7.3%
NC(=O)C1=CN(C2OC(COP(=O)(O)OP(=O)(O)OC[C@H]3O[C@@H](n4cnc5c(N)ncnc54)[C@H](OP(=O)(O)O)[C@H]3O)C(O)C2O)C=CC1 (some centres not stated)	3.0%	/	/	/	/	/
NS(=O)(=O)c1ccc(Nc2nc(-c3ccc(O)cc3)cs2)cc1	?	20.2%	1.6	-2.5%	16.7	1.3%
O=C(Nc1ccc(NC(=O)C2CC2)nc1)c1ccccc1F	-7.1%	-24.6%	24.2*	83.6%	79.1*	-6.6%
CCCCC(=O)NC(c1ccc([N+](=O)[O-])cc1)c1c(O)ccc2ccccc12 (configuration not stated)	-5.0%	63.2%	-1.3	10.4µM*	-6.3	-67.1%
c1ccc(-c2nc3ccccn3c2NC2CCCC2)nc1	-53.5%	18.9%	27.0	10.4µM*	16.0	-6.1%
COc1ccc(NC(=O)c2ccc(=O)oc2)cc1	-9.7%	?	2.1	135.5%	13.0	-8.2%
O=C(O)Cc1ccc([N+](=O)[O-])cc1[N+](=O)[O-]	1.0%	/	/	/	/	/
SMILES	NS1 function inh	Pf growth 96h	CHX counter	Pf growth 48h	Shiga inhibitor	SARS PLP yeast
CC1(OC(=O)C2CCCC2)C(=O)C=C2C=C(c3ccsc3)N(C(CO)CO)C=C2C1=O (configuration not stated)	-6.2%	54.5%	-2.1	43.6%	1.8	0.3%
COc1ccc2nc(NC(=O)c3cc(C)oc3C)sc2c1	10.7%	-92.8%	18.0*	22.9%	36.0*	-32.7%
O=C(Cc1ccsc1)NNC(=O)c1ccccc1Cl	/	27.8%	/	-14.9%	/	2.9%
Cc1ccc(N=Nc2c(C)[nH]n(C(N)=S)c2=O)cc1C	-38.0%	-23.5%	26.0*	?	157.6*	-0.3%
CCCC(=NCCc1c(C)[nH]c2ccccc12)C1=C(O)CC(c2ccccc2)CC1=O (configuration not stated)	11.9%	-16.4%	-1.6	13.1µM*	-2.3	-17.1%
CC(OC(=O)CCCN=C1NS(=O)(=O)c2ccccc21)C(=O)Nc1ccc(F)cc1Cl (configuration not stated)	/	49.5%	/	5.3%	/	0.4%
CCOc1ccc(N2CC(C(=O)NC3=NCCS3)CC2=O)cc1 (configuration not stated)	0.6%	23.5%	-3.1	13.0%	-5.9	-0.2%
